What all share (assay): NCI-60 one-dose screen, 48 h (100 = growth as untreated, 0 = no growth, -100 = all killed)
Conditions in all cases: 10 µM unless noted

Assay [1] deals with DU-145 prostate.
Assay [2] concerns K-562 leukemia.
The subject of assay [3] is MALME-3M melanoma.
The subject of assay [4] is MDA-MB-231 breast.
Assay [5] concerns RXF 393 renal.
Assay [6] deals with SF-268 CNS.
Assay [7] concerns SF-295 CNS.
The test system of assay [8] is SF-539 CNS.
The subject of assay [9] is UACC-257 melanoma.
Assay [10] deals with M14 melanoma.

SMILES strings stand for the structures. This is part of a sample that, as a whole, favours compounds with a hit. Of some 83,000 tested, about 20% had one in any assay.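 Each cell line was grown in a 96-well plate and treated with one concentration of compound for 48 hours. Values below 10 were considered active.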 Unmarked numbers belong to inactive results. Active and inactive are the calls of the source.

Take `O=S(=O)(Nc1ccc(Cl)c(F)c1)c1ccc(-c2cnc(C3CC3)o2)cc1`: the growth in assay [1] is 16.6%; in assay [2] it was 12.3%; in assay [3] it was 35.3%; in [4] it was 37.8%; in assay [5], -7.66% (active); in assay [6], 52.1%. The growth in assay [7] was 10.3%; in [8], -15.5% (active); in [9], 52.9%; in assay [10] it was 19.5%.

`CCOc1cc2ncc(C#N)c(Nc3ccc(OCc4cccc(F)c4)c(Cl)c3)c2cc1NC(=O)CC1CCSS1` (stereo unspecified): the growth was -24.9% (active) in [1]; 10.5% in [2]; 56.5% in assay [3]; 14.5% in assay [4]; 50.2% in assay [5]; -22.3% (active) in [6]. Further, the growth in assay [7] was 91.3%; in assay [8], 49.9%; in assay [9], 64.8%; in assay [10], -68.5% (active).

Regarding `Fc1ccc2[nH]cc(SSc3c[nH]c4ccc(F)cc34)c2c1`, the growth is 90.4% in assay [1]; 23.2% in assay [2]; 83.6% in [3]; 42.7% in assay [4]; 14.4% in [5]; 17.7% in [6]. For the same compound, the growth in assay [7] was -17.2% (active); in assay [8] it was 36.8%; in assay [9], 78.7%; in assay [10], 53.2%.

With `OC(c1cc2cc(Cl)c(Cl)cc2c2cc(C(F)(F)F)ccc12)C1CCCCN1` (stereo unspecified), the growth in [1] was -86.2% (active); in [2], -63.5% (active); in assay [3] it was -17.6% (active); in [4] it was -71.3% (active); in [5] it was -96.2% (active); in assay [6] it was -88.6% (active). In addition, the growth was -57.9% (active) in assay [8], -73% (active) in assay [9] and -80.9% (active) in assay [10].

On to `COc1cccc(-c2nc3sccn3c2-c2ccnc(NCCCNS(=O)(=O)c3cccc(Cl)c3)c2)c1`, for which the growth in assay [1] was 46.4%; in [2], 22.2%; in [3], 60%; in assay [4] it was 71.9%; in assay [5] it was 71.9%; in [6] it was 52.2%. Besides, the growth was 21.2% in assay [7], 86.2% in assay [8], 55.2% in assay [9] and 30.8% in [10].

`COc1ccc(-c2n[nH]nc2-c2csc3ccccc23)cc1OC`: the growth in [1] was 41.5%; in assay [2], 9.48% (active); in assay [3], 56.9%; in [4], 35.6%; in [5], 23.5%; in [6], 30.2%. The growth in [7] was 25.9%; in [8] it was -2.39% (active); in assay [9] it was 40.1%; in [10] it was 7.35% (active).

Turning to `Cc1ccc(C2=NN3C(C2)c2cc(Br)ccc2OC32CCN(Cc3ccccc3)CC2)o1` (stereo unspecified), the growth in assay [1] was 98.8%; in [2], 85.3%; in assay [3], 103%; in assay [4] it was 92.3%; in assay [5], 110%; in assay [6], 84.4%. The growth in assay [7] is 100%; in assay [8], 101%; in assay [9], 101%; in assay [10], 106%.

As to `COc1cc2c(cc1-c1c(C)noc1C)ncc1nc(C3CCOCC3)n([C@H](C)COC(F)F)c12`, the growth was 69.2% in [1]; 30.5% in assay [2]; 71.7% in assay [3]; 46.3% in assay [4]; 54.8% in assay [5]; 65.5% in [6]. The growth in assay [7] was 49.7%; in assay [8], 33.6%; in [9], 31.8%; in assay [10], 46.2%.

Take `COC(=O)c1ccc2oc(NC(=O)c3ccc(Nc4ccc([N+](=O)[O-])cc4C)c([N+](=O)[O-])c3)nc2c1`: the growth is 108% in assay [1]; 104% in assay [2]; 100% in assay [3]; 105% in assay [4]; 103% in assay [5]; 97.9% in assay [6]. Also, the growth in [7] is 98.8%; in assay [8] it was 96.1%; in assay [9], 103%; in assay [10], 110%.

Take `NC(=O)c1cc(Cl)ccc1NC(=O)/C=C/c1ccccc1`: the growth is -0.745% (active) in assay [1]; 11.6% in assay [2]; 67% in assay [3]; 39.2% in assay [4]; -11.1% (active) in assay [5]; 46.1% in assay [6]. For the same compound, the growth is -6.33% (active) in assay [8], 46.2% in assay [9] and 28.1% in assay [10].

For `COc1ccc(/C=C(\C#N)C(=O)Nc2cccc(Nc3nc(SC)nc(-c4cccc([N+](=O)[O-])c4)c3C#N)c2)cc1OC`, the growth was 107% in assay [1]; 77.9% in assay [2]; 97% in assay [3]; 68.9% in assay [4]; 110% in assay [5]; 103% in [6]. The growth in [7] was 97.2%; in assay [8], 93.4%; in assay [9], 103%; in assay [10] it was 91.5%.

Regarding `COc1ccc(/C=C2\Oc3cc(OCCCCN4CCCC4)ccc3C2=O)cc1`, the growth was 95% in assay [1]; -40.3% (active) in assay [2]; 110% in [3]; 91.3% in assay [4]; 74.5% in assay [5]; 87.9% in assay [6]. The growth was 83.5% in assay [7], 42.4% in [8], 96.9% in [9] and 86.2% in assay [10].

Consider `O=C1CC(=NCC(=O)n2c(-c3ccccc3)nc3ccccc32)NN1`, for which the growth in assay [1] is 115%; in [2], 111%; in assay [3], 111%; in assay [4], 90.1%; in assay [5], 110%; in assay [6], 102%. Besides, the growth in assay [7] is 101%; in [8], 99.4%; in [9], 120%; in assay [10], 104%.

With `CN(Cc1cc(Cl)cc(Cl)c1O)Cc1cc(Cl)cc(Cl)c1O`, the growth is 68.9% in assay [1]; 98.5% in assay [2]; 92.7% in assay [3]; 78.5% in [4]; 81.8% in assay [5]; 62.6% in [6]. The growth is 58.1% in assay [7], 81.9% in assay [8], 82.4% in [9] and 71% in assay [10].

Consider `Cn1cc(-c2nonc2-c2cn(C)c3ccc(F)cc23)c2ccccc21`, for which the growth is 13.6% in [1]; 9.9% (active) in [2]; 54.1% in [3]; 25.6% in assay [4]; -13.4% (active) in assay [5]; 43.3% in assay [6]. The growth is 26% in [7], -25.4% (active) in assay [8], 60.6% in assay [9] and 18.6% in assay [10].

In the case of `CC(C)CC1C(=O)N2CCC[C@H]2C2(O)O[C@](NC(=O)C3C=C4c5cccc6[nH]c(Br)c(c56)C[C@H]4N(C)C3)(C(C)C)C(=O)N12` (stereo partly specified), the growth was 83.6% in assay [1]; 34.5% in assay [2]; 74.7% in [3]; 46.3% in assay [4]; 36.8% in assay [5]; 55.8% in assay [6]. Also, the growth was 73.6% in assay [8] and 51% in [9].

(Values after PubChem BioAssay (NCI).)
